Consider 20 compounds from PubChem BioAssay (NCI).

Test [1] in a line: NCI Yeast Anticancer Drug Screen. Data for the rad50 strain (AID 155).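 Also: 0% = growth of vehicle-only cultures of the same strain.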 Conditions: S. cerevisiae rad50 strain growth inhibition, stronger effect = higher value; at 50.0 µM unless noted. The procedure, abridged:
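Compounds were tested on a yeast strain with an engineered DNA damage repair alteration; the reported value is growth inhibition normalised to vehicle treatment.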

Test [2] in a line: NCI Yeast Anticancer Drug Screen. Data for the mec2-1 strain (AID 157). The note with it: S. cerevisiae mec2-1 strain, stronger effect = higher value; at 50.0 µM unless noted. The procedure, abridged: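 Using mec2-1 yeast: add compound, measure growth, express inhibition versus vehicle-treated cultures.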
A short description of test [3]: NCI Yeast Anticancer Drug Screen. Data for the sgs1 mgt1 strain (AID 161).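 Also: 0% = growth of cultures given vehicle only.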 The note with it: S. cerevisiae sgs1 mgt1 strain, stronger effect = higher value; at 50.0 µM unless noted. The procedure, abridged: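 Percent growth inhibition was derived by comparing compound-exposed mutant yeast with vehicle-exposed cultures. The strain carries alterations in DNA damage repair.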

Test [4] is described as follows: NCI Yeast Anticancer Drug Screen. Data for the cln2 rad14 strain (AID 165).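 Also: 0% = growth equal to vehicle treated cultures.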 The note with it: S. cerevisiae cln2 rad14 strain, stronger effect = higher value; at 50.0 µM unless noted. The procedure, abridged:
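Yeast strain cln2 rad14, bearing defects in cell cycle control and DNA repair, serves as the test system; values reflect growth inhibition compared with vehicle.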

The nature of test [5]: NCI Yeast Anticancer Drug Screen. Data for the bub3 strain (AID 167). The note with it: S. cerevisiae bub3 mutant strain, stronger effect = higher value; at 50.0 µM unless noted. The procedure, abridged:
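Growth of a checkpoint-deficient yeast mutant is measured after compound exposure. Values represent inhibition relative to vehicle.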

The nature of test [6]: NCI Yeast Anticancer Drug Screen. Data for the mlh1 rad18 strain (AID 175). The note with it: S. cerevisiae mlh1 rad18 strain growth inhibition, stronger effect = higher value; at 50.0 µM unless noted. The procedure, abridged: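 Steps: expose repair-defective yeast to compound; measure growth; express inhibition against vehicle-treated controls.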

Compounds without any hit were thinned out: in the full panel of roughly 79,000, 15% have a hit. Values without a mark were called inactive. Calls of active or inactive are those of the source. Rule as the data show it: active = growth inhibition above about 70%; inactive = the rest.

Regarding `NC(=S)N/N=C/c1ccc(N)cn1`, the growth inhibition in test [1] is -4.2%; in test [2], 17%; in test [3] it was -0.5%; in test [4], 0.25%; in test [5], 8.15%; in test [6], -8.8%.
Consider `CC1=CCC(C(C)C)C2CC(C)(O)CCC12` (stereo not given), for which the growth inhibition is -3.1% in test [1]; -1.8% in test [2]; 7.15% in test [3]; -24.9% in test [4]; -4.35% in test [5]; 0.95% in test [6].
On to `CC(C)/C(Cl)=N/OC(=O)Nc1ccc(F)c(Cl)c1`, for which the growth inhibition was 37.4% in test [1]; 35.3% in test [2]; 89.3% (active) in test [3]; -1.3% in test [4]; 60.8% in test [5]; -36.8% in test [6].
Take `O=C1c2ccccc2C(=O)N1CCCCCCS(=O)(=O)Cl`: the growth inhibition was 13.7% in test [1]; 10.9% in test [2]; -2.75% in test [3]; -16.9% in test [4]; -7.35% in test [5]; 0.55% in test [6].
For the compound `CC(CN(CP(=O)([O-])[O-])CP(=O)([O-])[O-])N(CP(=O)([O-])[O-])CP(=O)([O-])[O-].N.N.[Pt+2]` (stereo not given), the growth inhibition is -18.6% in test [1]; -20.5% in test [2]; -18.9% in test [3]; 23.6% in test [4]; 9.9% in test [5]; -10.8% in test [6].
Regarding `O=S1(=O)OCCOS(=O)(=O)C1(Br)Cc1ccccc1`, the growth inhibition was -67.7% in test [1]; -40.6% in test [2]; -37.5% in test [3]; -40.4% in test [4]; -63.8% in test [5]; -24.2% in test [6].
`CCCc1ccc(C)c(Br)c1`: the growth inhibition in test [1] was 26.4%; in test [2], 15.8%; in test [3], 0.9%; in test [4], -9.95%; in test [5] it was 1.3%; in test [6] it was 3.3%.
Turning to `Cc1ccc(N=Nc2ccc(C)cc2NC(=O)c2cccc3ccccc23)cc1`, the growth inhibition in test [1] is -12.6%; in test [2], -8%; in test [3], -12.2%; in test [4] it was -90.5%; in test [5], -1.95%; in test [6], -2.7%.
On to `O=C(O)c1cccc(S(=O)(=O)c2ccc([N+](=O)[O-])cc2)c1`, for which the growth inhibition in test [1] was -0.25%; in test [2], 0.55%; in test [3], 4.9%; in test [4], -6.15%; in test [5] it was -5.7%; in test [6], 14.2%.
`CCOC(=O)/C(C)=C\C=C(\C)CCC=C(C)C`: the growth inhibition in test [1] was -8.8%; in test [2], -19.1%; in test [3], -2.45%; in test [4] it was -28.3%; in test [5], -15.2%; in test [6] it was 15.4%.
In the case of `Oc1ccc(Br)cc1/C=N/N1CCN(/N=C/c2cc(Br)ccc2O)CC1`, the growth inhibition in test [1] is 22.9%; in test [2], 6.2%; in test [3], 35.2%; in test [4], 14.9%; in test [5], 1.7%; in test [6], 25.1%.
Take `CC(O)(c1ccccc1)c1ccccc1`: the growth inhibition is -13.3% in test [1]; -1.75% in test [2]; -25.6% in test [3]; -16.8% in test [4]; -2.3% in test [5]; -33.3% in test [6].
As to `O=C(NC1CCCCC1)/C(=C\c1ccccc1)NC(=O)c1ccccc1`, the growth inhibition is -26.8% in test [1]; -48.4% in test [2]; -28.6% in test [3]; 0.05% in test [4]; -6.8% in test [5]; -27.4% in test [6].
In the case of `C=CCONC(=O)c1ccc(Cl)cc1`, the growth inhibition in test [1] was 0.5%; in test [2], 1.75%; in test [3], -4.2%; in test [4] it was -5.5%; in test [5], -19.2%; in test [6], 27.3%.
In the case of `Cc1ccc(S(=O)(=O)OCCOCCOS(=O)(=O)c2ccc(C)cc2)cc1`, the growth inhibition is 30.8% in test [1]; -0.4% in test [2]; 2.25% in test [3]; 4% in test [4]; 18.9% in test [5]; 17.8% in test [6].
For `N#Cc1c(-c2ccccc2Cl)c(-c2ccccc2Cl)nn(CCO)c1=O`, the growth inhibition in test [1] is 16.9%; in test [2], 7.2%; in test [3], 13.4%; in test [4], 9.35%; in test [5], 10.2%; in test [6] it was 27.5%.
Take `Nc1ccc2c(C(F)(F)F)cc(=O)oc2c1`: the growth inhibition was 14.2% in test [1]; -2.2% in test [2]; 8.2% in test [3]; -29.6% in test [4]; 8.55% in test [5]; 8.8% in test [6].
Turning to `Oc1ccccc1/C=N/N1C(=S)N(C23CC4CC(CC(C4)C2)C3)C(=Nc2ccccc2)C1=Nc1ccccc1`, the growth inhibition is -8.55% in test [1]; -16.2% in test [2]; -23.2% in test [3]; 2.35% in test [4]; -3% in test [5]; -14.3% in test [6].
As to `c1ccc(-n2ncnn2)cc1`, the growth inhibition in test [1] was -6.5%; in test [2], -11.3%; in test [3], -8.55%; in test [4], -41.1%; in test [5] it was 24.4%; in test [6], -1.75%.
As to `O=Cc1ccccc1OCCOc1ccccc1C=O`, the growth inhibition in test [1] was 8.7%; in test [2], 1.35%; in test [3], 10.2%; in test [4] it was -24%; in test [5], 9.4%; in test [6], 19.1%.
